Experimental data taken from PubChem BioAssay (EPA / NIEHS).
Calls of active or inactive are those of the source. The calls were made as follows: active = hit-call score of the fitted dose curve at least 0.9, where 1 is the maximum; inactive = score below 0.9.

Assay: CCTE_Harrill_HTTr_Viability_MCF7: CCTE's 6-hour Cell Viability Assessment for the High-Throughput Transcriptomics (HTTr) Platform, in MCF-7 cells cultured in DMEM + 10% fetal bovine serum, Harrill Lab (AID 2284010)
In short: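 Membrane integrity was scored by high-content imaging of propidium iodide dye exclusion after a 6 h exposure across an eight-point dilution series. Data were fitted bidirectionally relative to DMSO as negative control and baseline.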

SMILES	outcome
O=C1O[C@H]([C@H](O)CO)C(O)=C1O	inactive
Cc1cn([C@H]2C=C[C@@H](CO)O2)c(=O)[nH]c1=O	inactive
O=C(O)c1cccnc1	inactive
O=C(O)c1[nH]n(-c2ccc(S(=O)(=O)O)cc2)c(=O)c1N=Nc1ccc(S(=O)(=O)O)cc1	inactive
CCCCC(CC)COC(=O)CCCCCCCC(=O)OCC(CC)CCCC (centres undefined)	inactive
Oc1ccccc1O	inactive
CC(=O)O	inactive
CC(COCC(C)OC(=O)c1ccccc1)OC(=O)c1ccccc1 (centres undefined)	inactive
CC(C)(C)c1ccccc1	inactive
CCc1nc(N)nc(N)c1-c1ccc(Cl)cc1	inactive
CC(=O)CC(c1ccccc1)c1c(O)c2ccccc2oc1=O (centres undefined)	inactive
COC(=O)CCC(=O)OC	inactive
CO[C@@H]1COCC[C@@H]1N[C@@H]1CC[C@@](C(=O)N2CCc3ncc(C(F)(F)F)cc3C2)(C(C)C)C1	inactive
O=[Si]=O	inactive
CC(=O)OC1CC(C)OC(C)O1 (centres undefined)	inactive
COc1ccc(C(=O)Nc2nc3ccccc3c(NCc3ccccc3)c2C#N)cc1	inactive
Cn1cnc2c1c(=O)[nH]c(=O)n2C	inactive
CC(=O)OCC(COC(C)=O)OC(C)=O	inactive
O=C1NC(=O)C(c2ccccc2)(c2ccccc2)N1	inactive
CCCCC(CC)CO (centres undefined)	inactive
O=C1c2c(O)cccc2Cc2cccc(O)c21	inactive
Cc1occc(=O)c1O	inactive
CCCCc1nc2cccnc2n1Cc1ccc(-c2ccccc2-c2nnn[nH]2)cc1	inactive
CC1(C)C(=O)NC(=O)N1CO	inactive
OCC(O)CO	inactive
O=NO	inactive
CC(=O)[C@@]1(O)CC[C@H]2[C@@H]3CCC4=CC(=O)CC[C@]4(C)[C@H]3CC[C@@]21C	inactive
CN(C)CCCN(C)CCCN(C)C	inactive
C/C=C/C=C/C(=O)O	inactive
